Measurements from PubChem BioAssay (NCATS).
Records with an inconclusive call do not appear. Active and inactive are the calls of the source. Unless noted, the call rests on the fitted dose curve; in most records, active means well fitted inhibition curve with a large enough effect; inconclusive means small, poorly fitted or top-dose-only effect; inactive means flat fitted curve, though single readings scatter.

How the values were obtained:
[1] = S16 Schwann cell PMP22 intronic element beta-lactamase assay (AID 624044; calls by dose curve; further: nearly all actives have a fitted effect of over 15% in size)
Summary of the method: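 Rat S16 Schwann cells with beta-Lac driven by a PMP22 intronic element, compound-treated 24 h at 37 °C. LiveBLAzer FRET B/G read: 460 nm normalized to potassium clavulanate vs DMSO; 535 nm FRET as viability; concentration-effect curves classified.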

[2] = system: C2A; test: qHTS profiling for inhibitors of Plasmodium falciparum proliferation (AID 504749); further: nearly all actives have a fitted effect of over 60% in size; further: potency means the concentration at half of the fitted maximal effect; conditions: P. falciparum in erythrocytes, SYBR Green DNA, 72 h; series mostly up to 28.7 µM
Summary of the method: (§1)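 Three-day growth assay of blood-stage parasites in erythrocytes (0.3% parasitemia, 2.5% hematocrit) at 37 C, 5% CO2, quantified by SYBR Green DNA staining after overnight detergent lysis.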

[3] = system: CP185; test: as above; conditions: P. falciparum in erythrocytes, SYBR Green DNA, 72 h; series mostly up to 28.7 µM
Summary of the method: as §1

[4] = system: CP191; test: as above; conditions: P. falciparum in erythrocytes, SYBR Green DNA, 72 h; series mostly up to 28.7 µM
Summary of the method: as §1

[5] = system: CP194; test: as above; conditions: P. falciparum in erythrocytes, SYBR Green DNA, 72 h; series mostly up to 28.7 µM
Summary of the method: as §1

[6] = system: CP201; test: as above; conditions: P. falciparum in erythrocytes, SYBR Green DNA, 72 h; series mostly up to 28.7 µM
Summary of the method: as §1

[7] = system: CP211; test: as above; conditions: P. falciparum in erythrocytes, SYBR Green DNA, 72 h; series mostly up to 28.7 µM
Summary of the method: as §1

[8] = system: CP215; test: as above; conditions: P. falciparum in erythrocytes, SYBR Green DNA, 72 h; series mostly up to 28.7 µM
Summary of the method: as §1

[9] = system: CP247; test: as above; conditions: P. falciparum in erythrocytes, SYBR Green DNA, 72 h; series mostly up to 28.7 µM
Summary of the method: as §1

[10] = system: CP250; test: as above; conditions: P. falciparum in erythrocytes, SYBR Green DNA, 72 h; series mostly up to 28.7 µM
Summary of the method: as §1

[11] = system: CP256; test: as above; conditions: P. falciparum in erythrocytes, SYBR Green DNA, 72 h; series mostly up to 28.7 µM
Summary of the method: as §1

[12] = system: CP260; test: as above; conditions: P. falciparum in erythrocytes, SYBR Green DNA, 72 h; series mostly up to 28.7 µM
Summary of the method: as §1

[13] = system: CP266; test: as above; conditions: P. falciparum in erythrocytes, SYBR Green DNA, 72 h; series mostly up to 28.7 µM
Summary of the method: as §1

[14] = system: CP269; test: as above; conditions: P. falciparum in erythrocytes, SYBR Green DNA, 72 h; series mostly up to 28.7 µM
Summary of the method: as §1

[15] = system: CP305; test: as above; conditions: P. falciparum in erythrocytes, SYBR Green DNA, 72 h; series mostly up to 28.7 µM
Summary of the method: as §1

[16] = system: CP325; test: as above; conditions: P. falciparum in erythrocytes, SYBR Green DNA, 72 h; series mostly up to 28.7 µM
Summary of the method: as §1

[17] = system: CP329; test: as above; conditions: P. falciparum in erythrocytes, SYBR Green DNA, 72 h; series mostly up to 28.7 µM
Summary of the method: as §1

[18] = system: DIV14; test: as above; conditions: P. falciparum in erythrocytes, SYBR Green DNA, 72 h; series mostly up to 28.7 µM
Summary of the method: as §1

[19] = system: DIV17; test: as above; conditions: P. falciparum in erythrocytes, SYBR Green DNA, 72 h; series mostly up to 28.7 µM
Summary of the method: as §1

[20] = system: PC15; test: as above; conditions: P. falciparum in erythrocytes, SYBR Green DNA, 72 h; series mostly up to 28.7 µM
Summary of the method: as §1

Measured: Potency

CO/N=C(\C(=O)N[C@@H]1C(=O)N2C(C(=O)[O-])=C(C[N+]3(C)CCCC3)CS[C@@H]12)c1csc(N)n1
inactive: all assays above

C[C@H]1C[C@@H]2[C@H]3CCC4=CC(=O)C=C[C@@]4(C)[C@@]3(Cl)[C@@H](O)C[C@]2(C)[C@]1(OC(=O)c1ccco1)C(=O)CCl
active: [8] 5.1 µM | [12] 3.98 µM | [18] 5.1 µM | [19] 7.21 µM
inactive: [1]

C[C@@H]1C[C@H]2[C@H]3C[C@@H](F)C4=CC(=O)C=C[C@]4(C)[C@@]3(Cl)[C@@H](O)C[C@@]2(C)[C@@H]1C(=O)COC(=O)C(C)(C)C
active: [12] 12.6 µM
not listed: [19] | [20]
inactive: all other assays above

C=C(NC(=O)C(=C)NC(=O)c1csc(C2=N[C@@H]3c4csc(n4)[C@@H]4NC(=O)c5csc(n5)[C@@H]([C@](C)(O)[C@H](C)O)NC(=O)[C@@H]5CSC(=N5)/C(=C/C)NC(=O)[C@@H]([C@H](C)O)NC(=O)c5csc(n5)[C@]3(CC2)NC(=O)[C@@H](C)NC(=O)C(=C)NC(=O)[C@@H](C)NC(=O)[C@@H]([C@@H](C)CC)N[C@H]2C=Cc3c([C@H](C)O)cc(nc3[C@@H]2O)C(=O)O[C@H]4C)n1)C(N)=O
inactive: [20]
